This passage reports cell growth results from the supplement of paper PMC3484114.

± gives the standard deviation.

This assay concerns OVCAR-3-derived ovarian cancer stem-like cells (spheroids). The assay can be described thus: cell growth relative to untreated control; higher = more growth (less inhibition). As to conditions: 2.29 µM; 96 h. Summed up: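 After trypsin dissociation, OVCAR-3 spheroid-derived stem-like cells were placed in ultra-low attachment 96-well plates at 50,000 cells/mL in stem cell medium and preincubated for 24 h. Treatment at 2.29 uM followed for 96 h at 37°C, 5% CO2, with 4 replicate wells per compound. A 4 h TOX8 resazurin fluorescence read (ex 560/em 590 nm) gave viability, from which percent growth relative to untreated wells was derived after blank subtraction and Grubbs outlier removal.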
As for `N#CC(=S)Nc1ccc(F)cc1`, the cell growth was found to be 104 ± 19%. In the case of `COc1ccc2c(c1)CCc1c-2n[nH]c1-c1[nH]nc2c1CCc1cc(OC)ccc1-2` it was 87.5 ± 18%. In the case of `CC(C)N.CC(C)N.[Cl-].[Cl-].[OH-].[OH-].[Pt]` it was 65.4 ± 57%. Take `CCSC(=O)N1c2ccc(OC)cc2C=CC1C#N` (centres undefined): the cell growth amounted to 52.9 ± 11%. In the case of `COc1ccc(N=Cc2ccc(N(CCC#N)S(=O)(=O)c3ccccc3)cc2C)cc1` it was 80.6 ± 28%; in that of `Cc1ccc(C)c2c(N=Nc3ccccc3[N+](=O)[O-])c(O)[nH]c12`, 138 ± 41%; in that of `Nc1nc(N)c2ncn(-c3ccccc3)c2n1`, 162 ± 19%. In the case of `N#CC(c1ccccc1)N(CCCCCCN(C(=O)c1ccccc1)C(C#N)c1ccccc1)C(=O)c1ccccc1` (centres undefined) it was 122 ± 23%; in that of `Nc1ccn([C@@H]2O[C@H](CO)[C@@H](O)[C@@H]2O)c(=O)n1`, 76.6 ± 11%. In turn, `CN(C)c1ccc(/C=C2\Cc3ccccc3C2=O)cc1Br` had a cell growth of 169 ± 23%. In the case of `Cc1cc(-c2nc3ccccc3s2)ccc1N` it was 73.6 ± 9%; in that of `O=C(Nc1cccc(C(F)(F)F)c1)C(=O)C(C(=O)c1ccc(Cl)c(Cl)c1)C1OC(=O)c2ccccc21` (centres undefined), 102 ± 20%.

For the compound `CCOC(=O)C(C)NC(=O)N(C)C12CC3CC(CC(C3)C1)C2` (centres undefined), the cell growth was 8 ± 3.5%. In the case of `CCN(CC)CCCC(C)Nc1c2ccc(Cl)cc2nc2ccc(OC)cc12` (centres undefined) it was 37.6 ± 6.1%; in that of `O=C(CC(=O)c1ccccc1NC1=Cc2ccccc2C(=O)C1=O)C(=O)NC1=C(Cl)C(=O)c2ccccc2C1=O`, 33.3 ± 13%. In the case of `O=C1NC(c2cccc3ccccc23)Nc2ccccc21` (centres undefined) it was 34.9 ± 6.6%. In the case of `Cc1ccc([S+](c2ccccc2)c2cc(C)ccc2C)cc1.O=C(OC(C(=O)[O-])C(OC(=O)c1ccccc1)C(=O)O)c1ccccc1` (centres undefined) it was 43.6 ± 5.1%. Take `CN/N=C(\C)C(CN1CCCCC1)C(C1=C(O)c2ccccc2OC1)c1ccccc1` (centres undefined): the cell growth amounted to 94.9 ± 41%. In the case of `C(=C/c1nc2ccccc2o1)/c1ccc2c(c1)OCO2` it was 94 ± 16%; in that of `C[C@@H]1C[C@H]2OC(=O)[C@@]3(C)CCC[C@@](C)([C@@H]23)[C@@]1(O)CCc1ccoc1`, 59.6 ± 12%. In the case of `O=[N+]([O-])c1cc(-c2nc(=S)[nH][nH]2)ccc1O` it was 98.5 ± 14%.

Turning to `COC1CN(C)C(=Nc2cccc3ccccc23)S1` (centres undefined), the cell growth was found to be 130 ± 21%. The compound `Cc1ccc(C2NC(=O)c3ccccc3N2)s1` (centres undefined) had a cell growth of 60.4 ± 16%. In the case of `Oc1[nH]c2ccccc2c1N=Nc1nc(-c2ccc(Br)cc2)cs1` it was 81.5 ± 29%.

The compound `CC(C)CCCCCCCCCCCCC(=O)NCC(=O)NC1C(C)OC(Nc2ncnc3nc[nH]c23)C(O)C1O` (centres undefined) gave a cell growth of 17.4 ± 6.2%. For the compound `Nc1ncnc2c1ncn2C1OC(CO)C(O)C1O` (centres undefined), the cell growth is 111 ± 13%.

Regarding `COc1cc(NS(C)(=O)=O)ccc1Nc1c2ccccc2nc2ccccc12`, the cell growth turned out to be 41.4 ± 12%. As to `O=C(CC1(O)C(=O)Nc2c(Cl)cc(Cl)cc21)c1ccc([N+](=O)[O-])cc1` (centres undefined), the cell growth came out at 101 ± 29%. In the case of `Nc1ccc2cc3ccc(N)cc3nc2c1` it was 25.8 ± 6.4%; in that of `CCCCCCCCCCCCCCCCOCC(O)CO` (centres undefined), 126 ± 28%; in that of `O=C1/C(=C\c2ccc(Cl)c(Cl)c2)CN(C(=O)CCN2CCOCC2)C/C1=C\c1ccc(Cl)c(Cl)c1`, 63.5 ± 9.5%.

`COC(=O)C1CCC(=O)N1C(c1ccc(OC)cc1)c1cc(OC)c(OC)c(OC)c1` (centres undefined) came in with a cell growth of 18.5 ± 9.1%. In turn, `CCCCCCC1CC(=O)C1(Cl)Cl` (centres undefined) registered a cell growth of 104 ± 16%.

As for `O=C(N=Nc1c(O)[nH]c2ccccc12)c1ccccc1O`, the cell growth was 105 ± 11%. In the case of `Cc1ccc2c(ccc(C=Cc3ccc(O)c4ncccc34)[n+]2C)c1` it was 23.7 ± 4.7%; in that of `Cc1cc(NCCCCCCCNc2cc(C)nc3cc(N)ccc23)c2ccc(N)cc2n1`, 96.4 ± 25%. As to `COc1cc2c(c(OC)c1OC)-c1ccc(OC)c(=O)cc1[C@@H](NC(=O)c1ccccc1)CC2`, the cell growth is 30.8 ± 5.6%. In the case of `Clc1ccc(C(c2ccccc2Cl)C(Cl)Cl)cc1` (centres undefined) it was 128 ± 48%; in that of `CC1(C)NC(=O)N(CCCCCCN2C(=O)NC(C)(C)C2=O)C1=O`, 85.8 ± 22%.
